Screening data as filed in PubChem BioAssay.
Pf growth 48h: inhibits P. falciparum growth in the first generation, 48 h. P. falciparum luciferase growth in erythrocytes, 48 h. Potency, µM (top dose mostly 28.7 µM), for the others: at the top dose activity change, negative = inhibition, most hits filed as inhibitors. 310,000 compounds, 5.9% hits; further: potency means the concentration at half of the fitted maximal effect
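Read-out is firefly luciferase luminescence from an integrated reporter in P. falciparum, so falling signal marks reduced parasite growth. Infected erythrocytes were at 2% hematocrit and 0.1% parasitemia (final) in Albumax-supplemented RPMI 1640.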
Sm TGR block: blocks Schistosoma mansoni thioredoxin glutathione reductase; Q962Y6; purified TGR, DTNB reduction, TNB absorbance 405 nm; Potency, µM (highest dose often 114 µM), inactives show at the highest dose activity change, negative = inhibition, actives largely listed as inhibitors; 360,000 compounds, 3% hits; AID 485364; further: potency means the concentration at half of the fitted maximal effect; nearly all actives have a fitted effect of over 60% in size
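First, TGR (20 nM dispensed) and NADPH were mixed with compound. Second, a 15 min room-temperature incubation followed. Third, further NADPH and then DTNB were added to start the reaction. Finally, TNB absorbance was monitored kinetically.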
FBPA Giardia inh: Giardia lamblia aldolase inhibition. AID 2451. Potency, µM (highest dose often 59.6 µM), for the others: top-dose activity, negative = inhibition, hits mostly inhibitors. 290,000 compounds, 0.71% hits. purified Giardia FBPA. A8B2U2; further: potency means the concentration at half of the fitted maximal effect; nearly all actives have a fitted effect of over 55% in size
Target sequence (A8B2U2 whole entry, looked up): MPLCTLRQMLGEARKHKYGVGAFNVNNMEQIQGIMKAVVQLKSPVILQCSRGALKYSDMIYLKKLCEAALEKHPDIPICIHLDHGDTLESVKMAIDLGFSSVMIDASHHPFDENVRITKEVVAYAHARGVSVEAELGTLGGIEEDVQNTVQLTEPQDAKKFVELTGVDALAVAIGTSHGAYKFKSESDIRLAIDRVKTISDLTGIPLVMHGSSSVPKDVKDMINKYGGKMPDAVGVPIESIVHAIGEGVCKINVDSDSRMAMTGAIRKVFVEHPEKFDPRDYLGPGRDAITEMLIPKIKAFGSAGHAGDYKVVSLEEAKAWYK
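40 nM FBPA preincubated 10 min at RT with compound (up to 57.5 uM final), then substrate plus GAPDH/TPI/NAD/arsenate coupling and diaphorase/resazurin added. Fluorescence read after 20 min at RT, 525/598 nm.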
Pf growth 96h: P. falciparum growth inhibition at 96 hours. P. falciparum luciferase reporter growth, 96 h. Potency, µM (top dose mostly 28.7 µM), without a hit: at the top dose activity change, negative = inhibition, actives largely listed as inhibitors. 320,000 compounds, 6.9% hits. AID 504834; further: potency means the concentration at half of the fitted maximal effect
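P. falciparum expressing integrated firefly luciferase, in erythrocytes at 2% hematocrit, 0.05% parasitemia, incubated with compounds 96 h at 37 C, 5% CO2. Growth inhibition read as loss of luminescence; two-generation exposure targets delayed-death apicoplast inhibitors.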
HCMV antiviral: inhibitors of human cytomegalovirus; HFF cells, HCMV-luciferase reporter, 72 h; hits give low values; activity change, negative = inhibition, % at 57.5 µM; 410,000 compounds, 4.5% hits; in the data active means activity change below about -60%; inconclusive means no clear call, values can overlap the other calls; inactive means above about -39%
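Two-dose cell screen: HFF monolayers treated with compounds and infected with luciferase-expressing HCMV at 1 PFU/cell, 72 h at 37C, then lysed for luciferase measurement.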
The depositor's hits bear a star; ? = inconclusive; . = no result shown; [ ] = remark or other dose. In the library only some 14% were active in any assay of this set; here they are far more common. Unless noted, the call rests on the fitted dose curve; in most records, active means well fitted curve in the direction sought with a large enough effect; inconclusive means small, poorly fitted or top-dose-only effect, or another doubt; inactive means no such curve, though single readings can be large; an effect the other way counts as inactive or inconclusive. On the % scale 0 is the no-effect control and ±100 the full control effect.

SMILES | Pf growth 48h | Sm TGR block | FBPA Giardia inh | Pf growth 96h | HCMV antiviral
O=C(Nc1nnc([C@@H]2C[C@H](O)[C@@H](CO)O2)s1)c1cccc(C(F)(F)F)c1 | . | . | . | . | 14.2
O=[N+]([O-])c1ccc(CN2CCN(c3ccccc3Cl)CC2)o1 | 3.4% | 0.0% | ? | -2.9% | -20.0
CC(CCc1ccccc1)N1CCN(Cc2ccccc2)CC1 (centres undefined) | 26.2% | 1.9% | -16.1% | 11.7µM* | -16.4
CCn1c(CN2CCC(C)CC2)nc2cc(NC(=O)c3cccc([N+](=O)[O-])c3)ccc21 | . | 3.3% | . | . | -8.6
CCCN(CCC)CCCNC(=O)c1cc2c(-c3ccc(Cl)cc3)nn(C)c2s1 | . | 5.2% | . | . | -89.3*
CCOc1ccccc1N(CC(=O)Nc1ccccc1C(=O)O)S(C)(=O)=O | -25.7% | -21.5% | -18.4% | ? | 55.4
COc1ccc(S(=O)(=O)Nc2ccc3c(c2)C(=O)N([C@H](C)CO)C[C@H](C)[C@@H](CN(C)S(=O)(=O)c2ccc(OC)cc2)O3)cc1 | . | . | . | . | -91.8*
O=C(/C=C\N1CCOCC1)c1ccc(Br)cc1 | 32.1% | 15.8µM* | -5.2% | ? | 16.3
O=C(Cn1c(=O)c(=O)n(Cc2ccccc2)c2ccc(Cl)cc21)Nc1cccc(F)c1 | 1.7% | -15.3% | 0.6% | 13.1µM* | 45.1
O=C(OCc1ccccc1)c1cn(-c2ccccc2)nc1-c1ccncc1 | ? | 7.6% | 0.4% | 9.28µM* | 1.2
CCC(CC)C(=O)NCCc1cc2cc(C)c(C)cc2[nH]c1=O | 7.2% | 4.8% | -0.6% | 3.7% | -0.4
CCOc1ccc(NC(=O)CCS(=O)(=O)c2cccc3nonc23)cc1 | . | -0.2% | . | . | 9.6
CC(C)CCn1c(SC(C)C(=O)NC2CC2)nc2ccccc2c1=O (centres undefined) | ? | 6.4% | . | ? | -34.2
COc1ccc(CN2C=C3C(=O)C(C)(OC(=O)CCc4ccccc4)C(=O)C=C3C=C2c2ccc(C#N)cc2)cc1 (centres undefined) | 9.28µM* | -6.2% | ? | ? | -24.5
CN(C)CCCNC(=O)c1ccccc1Oc1ccccc1 | -4.4% | -1.6% | -2.4% | -17.0% | 38.7
COC(=O)Cc1ccc(NC(=O)c2ccc(NC(=O)c3ccco3)cc2)cc1 | -5.4% | 11.6% | 0.1% | ? | -82.9*
CCOC(=O)[C@]12CCC=C1N(Cc1ccccc1)C(=O)[C@H](CC(=O)NCc1ccc(OC)c(OC)c1)C2 | . | . | . | . | 16.6
O=C(O)CN1C(=O)/C(=C\c2cccc(OCc3ccccc3)c2)SC1=S | 14.2% | 0.501µM* | 27.9% | 14.7µM* | 6.9
CCOC(=O)[C@@H](NC(=O)/C=C/[C@H]1O[C@@H](n2ccc(=O)[nH]c2=O)[C@H](O)[C@@H]1O)C(C)C | . | . | . | . | -5.5
CN=C(Nc1ccc(Cl)cc1)c1ccc(C(F)(F)F)cc1 | 45.2% | 2.9% | -0.9% | 81.9% | 1.6
Cc1cccc(O)c1 | . | . | -1.1% | . | .
C=CC[C@@H](CC(=O)N(CCO)Cc1ccccc1)C(=O)N[C@H](COC(=O)[C@H](CC=C)CC(=O)OC(C)(C)C)Cc1c[nH]c2ccccc12 | . | . | . | . | -1.1
CC(Cc1ccccn1)NC(=O)c1ccc(OC2CCN(CCc3ccccc3)CC2)cc1 (centres undefined) | 11.7µM* | -34.6% | 6.7% | 13.0% | 25.5
O=C(CSc1ccccc1)N1CCc2c([nH]c3ccccc23)C1c1ccc(F)cc1 (centres undefined) | . | -0.3% | . | . | -30.5
O=C(NCCc1ccc(Cl)cc1)c1cnccn1 | 66.0% | -0.9% | -5.4% | 9.1% | -28.2
SMILES | Pf growth 48h | Sm TGR block | FBPA Giardia inh | Pf growth 96h | HCMV antiviral
CC[C@H](C)NC(=O)c1ccc(Cn2c(=S)[nH]c3c([nH]c4ccc(OC)cc43)c2=O)cc1 | -4.3% | -2.0% | 12.1% | 53.7% | -35.6
Cc1ccc(NC(=O)[C@H](CSCc2ccccc2)N2Cc3ccccc3C2=O)cc1 | . | 2.3% | . | . | 7.7
CCOC(=O)c1c(NC(=O)CSc2nnc(-c3c[nH]c4ccccc34)n2CCOC)sc2c1CCCC2 | 7.38µM* | -11.9% | -2.3% | 9.28µM* | ?
CCOc1cc(C(=O)N/N=C/c2cn(-c3ccccc3)nc2-c2cc3ccccc3o2)cc(OCC)c1OCC | . | . | . | . | -2.3
COc1cccc(C(=O)CSc2nccn2C)c1 | 76.7% | -13.5% | ? | 11.7µM* | 2.3
N#Cc1c(NCc2ccccc2)ccnc1NCc1cccnc1 | ? | -1.6% | 4.9% | -20.1% | -80.2*
COc1ccc(NC(=O)N(C)C[C@H]2Oc3ccc(NC(=O)Nc4ccc5c(c4)OCO5)cc3C(=O)N([C@H](C)CO)C[C@@H]2C)cc1 | . | . | . | . | -8.4
O=C(NCc1ccco1)c1ccccc1-c1ccccc1 | . | ? | 1.5% | -17.0% | -79.8*
CCc1ccc(-n2c(C)cc(/C=N/NC(=O)c3ccncc3)c2C)cc1 | ? | . | -23.7% | 164.4% | -79.0*
